Results filed as inconclusive are left out. Calls of active or inactive are those of the source. Calls follow the shape of the dose curve; as a rule, active = well fitted curve in the direction sought with a large enough effect in the signal ratio (not every such curve was filed as active); inconclusive = small, poorly fitted or top-dose-only effect, or effect the other way, or a change in a side signal; inactive = no such curve, though single readings can be large or run the other way; the % refers to the signal ratio.
target: Tyrosine-protein phosphatase non-receptor type substrate 1 (Homo sapiens) + Leukocyte surface antigen CD47 (Homo sapiens) (UniProt P78324+Q08722); assay: CD47-SIRPalpha protein protein interaction - HTRF assay qHTS validation (AID 1347058); conditions: TR-FRET HTRF CD47-His / biotin-SIRPalpha binding, ratio 665/615; series mostly up to 38.3 µM
From the text: SIRPalpha is a myeloid cell expressed immunomodulatory receptor that binds the tumor expressed immune checkpoint CD47. Therapeutic disruption of this interaction leads to immune-mediated tumor rejection. This assay was used to quantitate CD47-SIRPalpha binding biochemically and evaluate chemical libraries for novel CD47-SIRPalpha inhibitors. To recapitulate the biological interaction of CD47 and SIRPalpha, we designed expression constructs to produce their recombinant, soluble, extracellular interaction domains. CD47 was produced with an N-terminal 6His tag. SIRPalpha was produced with an N-terminal Avi-Tag for site-specific biotin incorporation. The CD47-SIRPalpha interaction was measured by TR-FRET using affinity tag linked reagents (anti-6His-Eu donor and streptavidin-XL665 acceptor). SIRPalpha without biotin incorporation was used as a positive control inhibitor.
SEQUENCE No. (e.g., 1, 2, 3, etc.); […] (e.g., Cells, Incubation, Reagent, etc.); VALUE and DESCRIPTION.
1a. Reagent. 3 uL CD47-His (12.5 nM) and Anti-His Eu Donor reagent (0.7 nM) added to respective wells in Assay buffer; white/solid bottom high base, med bind 1536-well plates (Greiner 789075)
1b. Reagent. 2 uL Assay buffer negative control for background fluorescence
2. Reagent. 23 nL library compounds (7-pt, 1:4 intraplate titration series) or DMSO control transferred by Pin Tool
3. Centrifuge. Centrifuge plate for 30 s at 1000 RPM
4. Incubation.#Incubate reagents at room temperature for 30 min, protected from light
5. Reagent. 2 uL SIRPalpha-biotin (100 nM) in Assay buffer
6. Incubation.#Incubate reagents at room temperature for 30 min, protected from light
7. Reagent. 1 uL SAV-XL665 (85 nM) acceptor reagent added to respective wells
8. Centrifuge. Centrifuge plate for 30 s at 1000 RPM
9. Incubation. Incubate reagents at room temperature for 30 min, protected from light
10. Detector. Measure Top TR-FRET on EnVision (Eu/APC filter set); calculate ratio Ch1/Ch2
1. Assay buffer composition.#Phosphate buffered saline (PBS; 10 mM Phosphate, 137 mM NaCl, and 2.7 mM KCl; pH 7.4), 0.05% IGEPAL CA-630
2. 23nL of […] library compounds (7 plates) or DMSO vehicle control transferred to 9 Greiner white/solid bottom high base, TC plates in 7 interplate 1:5 titrations (see Yasgar, A. et al. 2008) with Pintool. Two of the 9 plates are DMSO-only in compound field at beginning and end of compound library-treated plates.
10. Detector settings#Mirror = LANCE/DELFIA Dual Enh; Ex. Filter = UV2[TRF] 320; Em. Filter = APC 665; 2nd Em. Filter = Europium 615; Measurement h = 6.5; Ex. light (%) = 100; Delay = […]; Window t = 100 us; No. Seq. windows = 1; Time between flashes = 2000us; No. of flashes = 100; No. of flashes for 2nd detector = 100; Calculation: "Ratio Ch1/Ch2"

Sequence of Tyrosine-protein phosphatase non-receptor type substrate 1 (Homo sapiens) + Leukocyte surface antigen CD47 (Homo sapiens) (P78324 whole entry, looked up, the tested form may be a part): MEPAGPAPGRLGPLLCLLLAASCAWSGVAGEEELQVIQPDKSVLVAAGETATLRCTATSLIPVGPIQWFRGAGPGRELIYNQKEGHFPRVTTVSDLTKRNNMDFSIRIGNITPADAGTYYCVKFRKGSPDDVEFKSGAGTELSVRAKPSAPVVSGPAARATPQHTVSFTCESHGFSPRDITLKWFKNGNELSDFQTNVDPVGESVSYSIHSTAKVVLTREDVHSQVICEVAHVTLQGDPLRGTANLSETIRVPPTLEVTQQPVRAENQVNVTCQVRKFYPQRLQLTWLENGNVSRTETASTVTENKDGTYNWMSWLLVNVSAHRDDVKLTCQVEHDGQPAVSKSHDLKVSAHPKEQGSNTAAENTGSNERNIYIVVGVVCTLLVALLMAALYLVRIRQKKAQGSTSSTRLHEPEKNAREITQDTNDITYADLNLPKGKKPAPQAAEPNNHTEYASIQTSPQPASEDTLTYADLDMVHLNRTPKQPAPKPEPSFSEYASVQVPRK
Sequence of Tyrosine-protein phosphatase non-receptor type substrate 1 (Homo sapiens) + Leukocyte surface antigen CD47 (Homo sapiens) (Q08722 whole entry, looked up, the tested form may be a part): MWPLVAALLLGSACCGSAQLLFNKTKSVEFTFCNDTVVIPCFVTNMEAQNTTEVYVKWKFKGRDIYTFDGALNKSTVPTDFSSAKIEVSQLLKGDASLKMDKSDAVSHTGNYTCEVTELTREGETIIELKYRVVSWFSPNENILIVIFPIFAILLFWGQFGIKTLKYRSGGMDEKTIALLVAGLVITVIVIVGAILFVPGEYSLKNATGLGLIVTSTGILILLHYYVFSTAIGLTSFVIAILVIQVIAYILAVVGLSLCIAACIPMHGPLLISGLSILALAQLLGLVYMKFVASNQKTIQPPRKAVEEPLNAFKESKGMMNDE

| SMILES | outcome |
| --- | --- |
| CCCN(CCC)CCc1ccc(O)c(O)c1 | inactive |
| Cc1c2ccncc2c(C)c2c1[nH]c1ccccc12 | inactive |
| C[N+]1(C)CCc2cc3c(cc2[C@H]1[C@@H]1OC(=O)c2c1ccc1c2OCO1)OCO3 | inactive |
| c1ccc2c(N3CCNCC3)cccc2c1 | inactive |
| CC(N)Cc1c[nH]c2ccc(O)cc12 (stereo not given) | inactive |
| CC(C)(O)[C@@H]1C2OC(=O)[C@@H]1[C@]1(O)C[C@H]3O[C@]34C(=O)O[C@H]2[C@]14C (tested in a mixture with another compound) | inactive |
| C=CCN1C[C@@H](C)N([C@H](c2ccc(C(=O)N(CC)CC)cc2)c2cccc(OC)c2)C[C@@H]1C | inactive |
| NNC(=O)c1ccc(O)cc1 | inactive |
| C[N+]1(C)C2CCC1CC(OC(=O)c1c[nH]c3ccccc13)C2 (stereo not given) | inactive |
| CCn1cnc2c(Nc3cccc(Cl)c3)nc(N[C@@H]3CCCC[C@@H]3N)nc21 | inactive |
| Cc1o[nH]c(=O)c1CC(N)C(=O)O (stereo not given) | inactive |
| CCCN(CCC)C1CCc2cccc(O)c2C1 (stereo not given) | inactive |
| C[N+]1(C)CCOC(O)(c2ccc(-c3ccc(C4(O)C[N+](C)(C)CCO4)cc3)cc2)C1 (stereo not given) | inactive |
| NC(CCCCCP(=O)(O)O)C(=O)O (stereo not given) | inactive |
| COC(=O)N1CCN(C(=O)Cc2ccc(Cl)c(Cl)c2)C(CN2CCCC2)C1 (stereo not given) | inactive |
| CC(=O)NBr | inactive |
| N[C@@]1(C(=O)O)CC[C@@H](C(=O)O)C1 | inactive |
| C=CCN1CCC23c4c5ccc(O)c4O[C@H]2C(=O)CC[C@@]3(O)C1C5 (stereo not given in full) | inactive |
| NC(=O)COc1c(F)cc(SCCNS(=O)(=O)c2ccccc2)cc1F | inactive |
| NCCc1ccc(S(=O)(=O)F)cc1 | inactive |

| SMILES | outcome |
| --- | --- |
| NCCCP(=O)(O)O | inactive |
| NCCc1c[nH]c2ccc(C(N)=O)cc12 | inactive |
| C[C@@H]1O[C@@H](O[C@H]2C[C@@H](O)[C@]3(CO)[C@@H]4C(CC[C@]3(O)C2)[C@@]2(O)CC[C@H]([C@@H]3COC(=O)C3)[C@@]2(C)C[C@H]4O)[C@H](O)[C@H](O)[C@H]1O (stereo not given in full) | inactive |
| Clc1ccc(N2CC3CCC(C2)N3)nn1 | inactive |
| CC12NC(Cc3ccccc31)c1ccccc12 (stereo not given) | inactive |
| C[C@H]1C2Cc3ccc(O)cc3[C@@]1(C)CCN2CC1CC1 | inactive |
| NNC(N)=O | inactive |
| CCCN(CCC)C1Cc2cc(OC)c(OC)cc2C1 | inactive |
| Ic1ccccc1CNC1C2CCN(CC2)C1C(c1ccccc1)c1ccccc1 (stereo not given) | inactive |
| CCCN(CCC)[C@@H]1CCc2cccc(O)c2C1 | inactive |
| CCCCCCCCCCCCCC(=O)O[C@@H]1[C@@H](C)[C@@]2(O)[C@@H](C=C(CO)C[C@@]3(O)C(=O)C(C)=C[C@@H]23)C2C(C)(C)[C@@]21OC(C)=O (stereo not given in full) | inactive |
| CO[C@H]1CC=C2CCN3CCC4=C(CC(=O)OC4)[C@]23C1 | inactive |
| CP(=O)(O)C1=CCNCC1 | inactive |
| CCOC(=O)c1ncn2c1[C@@H]1CCCN1C(=O)c1cc(OC)ccc1-2 | inactive |
| C[C@H](Cc1ccc2c(c1)OC(C(=O)O)(C(=O)O)O2)NC[C@H](O)c1cccc(Cl)c1 | inactive |
| CCS(=O)(=O)Nc1cccc(C(=C2CCCCC2)c2cnc[nH]2)c1 | inactive |
| CCCN(CCC)[C@H]1CCc2c(F)ccc(O)c2C1 | inactive |
| O=C1CC[C@@]2(O)C3Cc4ccc(O)c5c4C2(CCN3CC2CC2)[C@H]1O5 (stereo not given in full) | inactive |
| c1ccc2c(c1)[I+]c1ccccc1-2 | inactive |
| Cc1cc([C@@H]2CCCN2C)on1 | inactive |

Source: PubChem BioAssay (NCATS)
